# Screening data: PubChem, National Center for Advancing Translational Sciences (NCATS)
# Only a selection was taken, and hits are over-represented in it overall.
# Marburg entry inh = blocks Marburg virus binding to or entry into cells; Marburg virus pseudotyped entry inhibition, cell reporter; Potency, µM (top dose mostly 37.8 µM), for the others: at the top dose activity change, negative = inhibition, hits mostly inhibitors; hit rate 1.8% among 300,000; calls by dose curve; tested in HEK293 cells; note: potency is the fitted concentration of half-maximal effect; % is set by controls: 0 for no effect and ±100 for the full control effect
# Vaccinia mCherry = vaccinia inhibition (mCherry reporter); Vaccinia virus mCherry reporter infection, fluorescence; Potency, µM (doses to about 36.5 µM), without a hit: top-dose activity change, negative = inhibition, hits mostly inhibitors; hit rate 0.63% among 310,000; AID 720579; calls by dose curve; tested in A549 cells; note: potency is the fitted concentration of half-maximal effect; % is set by controls: 0 for no effect and ±100 for the full control effect; nearly all actives have a fitted effect of over 35% in size
# CHX counter = counter-screen hit for Shiga toxin inhibitors, cycloheximide. cell reporter, cycloheximide protein synthesis inhibition counterscreen. max response, %. hit rate 12% among 300,000. AID 2314; in the data active = max response mostly above about 13%, no sharp cut-off; inactive = mostly below about 14%; note: read at 38.3 µM for the half of the compounds with a filed dose; 0% is about no effect
# Vaccinia Venus = inhibitors of vaccinia virus (Venus reporter); Vaccinia virus Venus reporter expression, fluorescence; AID 720580; Potency, µM (titrated, usually from 36.5 µM), for the others: at the top dose activity change, negative = inhibition, usual class: inhibitors; hit rate 0.46% among 330,000; calls by dose curve; tested in A549 cells; note: potency is the fitted concentration of half-maximal effect; % is set by controls: 0 for no effect and ±100 for the full control effect; nearly all actives have a fitted effect of over 30% in size
# Lassa entry inh = inhibitors of Lassa virus binding or cell entry. Lassa virus pseudotype entry inhibition, cell reporter. Potency, µM (titrated, usually from 37.9 µM), for inactives: at the highest dose activity change, negative = inhibition, most hits filed as inhibitors. hit rate 1.2% among 300,000; calls by dose curve; tested in HEK293 cells; note: potency is the fitted concentration of half-maximal effect; % is set by controls: 0 for no effect and ±100 for the full control effect; nearly all actives have a fitted effect of over 50% in size
# Shiga toxin inh = inhibitors of Shiga toxin in Vero cells; hit rate 9.2% among 290,000; AID 2315; Vero cells, Shiga toxin protein synthesis inhibition reporter; inhibition, % at 38.7 µM; in the data active = inhibition mostly above about 28%, no sharp cut-off; inactive = mostly below about 43%; note: 0% is about no effect
# * = called active by the depositor; i = inactive; u = inconclusive; x = no result shown; + = active, no number; [ ] = remark or other dose.
SMILES,Marburg entry inh,Vaccinia mCherry,CHX counter,Vaccinia Venus,Lassa entry inh,Shiga toxin inh
Cc1nc2n(c(=O)c1CCN1CCC(c3noc4cc(F)ccc34)CC1)CCC[C@H]2O,x,-7%,x,-8%,x,x
COc1cc(NC(=O)C/C(C)=N/NC(=O)c2ccccn2)c(OC)cc1Cl,u,-10%,44*,-23%,u,72*
c1ccc(-c2onc3cc4c(cc23)OCCO4)cc1,15%,x,35*,-25%,-1%,+
N#Cc1ccc(-c2csc(NNC(=O)c3ccccc3)n2)cc1,10µM*,u,1,12%,u,-4
O=C(c1ccccc1)c1ccc(OCCO)cc1,x,i,16,-10%,x,38*
COCCNC(=O)C(=O)NCC(c1cccnc1)N1CCN(c2ccccc2)CC1 (stereo not drawn),x,-6%,x,-7%,-19%[46.1 µM],x
COc1cccc(-c2cnc(C(O)c3cc(Cl)cc(Cl)c3)[nH]2)c1 (stereo not drawn),x,-17%,x,-27%,x,x
CC(Sc1ccc(Cl)cc1)C(=O)NNC(=O)c1csc(N2CCOCC2)n1 (stereo not drawn),-4%,-25%,7,-19%,3%,-29
Cc1cccc(N2CCN(C(=O)Cn3c(C)c4cnn(-c5ccccc5)c(=O)c4c3C)CC2)c1C,-12%[46.1 µM],u,x,-26%,u,x
CCN(CC(=O)NCc1ccc(F)cc1)C(=O)C1CC1C (stereo not drawn),-4%[46.1 µM],-12%,-2,-3%,u,-19
O=C(Nc1cccc(O)c1)c1c(O)c2ccccc2[nH]c1=O,x,x,48*,x,x,38*
Cc1ccc(NC(=O)CNC(=O)C23CC4CC(CC(C4)C2)C3)nc1,x,i,x,-14%,x,x
CCn1c(=O)cc(SCC(=O)NCc2ccc(Cl)cc2)c2ccccc21,x,-25%,x,-26%,0%[46.1 µM],x
COc1ccc(/C=N/N2CCOCC2)cc1OCc1ccccc1,-3%[46.1 µM],5%,9,-6%,4%,16
C[C@@H]1O[C@@H](O[C@@H]2C=C3CC[C@@H]4C(CC[C@]5(C)[C@@H](c6ccc(=O)oc6)CC[C@]45O)[C@@]3(C)CC2)[C@H](O)[C@H](O)[C@H]1O (stereo partly drawn),x,32µM*,x,u,x,x
Cc1ccc(C(=O)CC2(O)C(=O)N(CN3CCOCC3)c3ccccc32)cc1 (stereo not drawn),7%[46.1 µM],x,18*,3%,1%,44*
O=S(=O)(/N=C(/Sc1ccccc1)c1ccccc1)c1ccc(Cl)cc1,x,-14%,x,-19%,x,x
CC(C)C(C)N(Cc1ccc(C(=O)O)cc1)C(=O)c1ccc2ccccc2n1 (stereo not drawn),18%[46.1 µM],i,x,-14%,-2%[46.1 µM],x
COc1ccc(-c2nc(Cn3c(SCc4ccccc4F)nc4ccncc43)c(C)o2)cc1OC,19%[46.1 µM],-30%,x,-17%,-13%[46.1 µM],x
C/C(CC1CC(C)OC1=O)=N\NC(N)=S (stereo not drawn),x,x,-1,x,x,-7
N/C(=N\OC(=O)Cc1ccc(-c2ccccc2)cc1)c1ccccn1,4%,x,36*,x,u,72*
O=C(Nc1ccc2c(c1)CCC2)c1cnn2c1NC(=C1CC1)C=C2C(F)F,x,-6%,x,-17%,x,x
Cc1cccc(NC(=O)NNC(=O)c2cc3ccccc3cc2O)c1C,7%[46.1 µM],0%,5,-1%,0%,-2
Cc1ccc(C(=O)Oc2cccc(NC(=O)c3ccccc3)c2)cc1C,u,-6%,16*,-18%,u,7
CCOC(=O)C1(Cc2ccc(OC)cc2)CCN(C(=O)c2cncs2)CC1,7%[46.1 µM],-16%,16*,4%,16%,31
SMILES,Marburg entry inh,Vaccinia mCherry,CHX counter,Vaccinia Venus,Lassa entry inh,Shiga toxin inh
COc1ccc(-c2nnc(Sc3nc4ccccc4o3)c3ccccc23)cc1,u,8.9µM*,-8,11µM*,-6%,-5
Cc1ccc(C)c(NC(=O)c2cnn3ccccc23)c1,x,-15%,14*,-8%,x,66
O=C(C1CCC(CNc2c(N3CCCCC3)c(=O)c2=O)CC1)N1CCCC1 (stereo not drawn),x,x,1,x,x,-9
Cc1cc(NC(=O)C2CCCN(S(=O)(=O)c3cccc4nsnc34)C2)ccc1Br (stereo not drawn),u,-16%,x,-4%,-9%[46.1 µM],x
CCc1nnc(NC(=O)CCC(=O)NC2CC2)s1,x,x,9,x,x,8
O=C(NC(=O)N1CCN(c2ccccc2)CC1)c1ccc(Cl)cc1,29%,x,42*,x,13%,+
Cc1ccc(C(=O)Nc2ccc3c(c2)OCO3)cc1S(=O)(=O)N1CCOCC1,10%,-1%,29*,-14%,2%,107*
O=C1[C@H]2[C@@H]3[C@@H](O)[C@H](O)CC(=NOCc4ccccc4)[C@@H]3CC[C@H]2C(=O)N1C[C@@H]1CCCO1,6%[14.2 µM],x,x,x,x,x
Cc1cccc(NC(=O)CCS(=O)(=O)c2ccccc2)c1,x,x,30*,x,x,47*
CN(c1ccc(C(=O)Nc2ccc(CC#N)cc2)cc1)S(C)(=O)=O,x,x,19,x,x,58*
COc1ccccc1OCC(=O)Nc1ccc2c(c1)OCCO2,26%[46.1 µM],i,30*,-10%,u,78*
COc1cc(SC)ccc1C(=O)NCCc1c[nH]c2ccccc12,u,-8%,27*,-22%,u,59
Nc1nc2ccccc2n1S(=O)(=O)c1ccccc1,x,i,x,-12%,x,x
O=C(Nc1cccc(S(=O)(=O)N2CCOCC2)c1)c1ccc2ccccc2n1,x,x,30*,x,x,34
NC(=O)CCCCn1ccc(NC(N)=NCC(F)(F)F)n1,x,-3%,x,-12%,x,x
O=C1C=C(N2CCCCC2)c2ccccc2C1=O,u,u,x,u,8.9µM*,x
Cc1ccc(-c2csc3nc(-c4ccncc4)[nH]c(=O)c23)cc1,x,-5%,-8,-5%,x,-9
CC(=O)C1=C(O)C(=O)N(c2ccc(Br)cn2)C1c1ccc(Br)cc1 (stereo not drawn),x,x,21*,x,x,93*
CCOc1ccc(-c2n[nH]c(C(=O)NN)c2C)cc1,u,x,32*,x,u,95*
CCc1ccc(-n2nc3cc(C)c(N)cc3n2)cc1,x,x,57*,x,x,142*
CC[C@H](C)[C@@H](NC(=O)O[C@H]1C(=O)c2cc(OC)ccc2O[C@@H]1c1ccc(OC)c(Br)c1)C(=O)OC,-11%[14.2 µM],x,x,x,x,x
COc1ccc(-c2nc3ccccc3n2OC(C)C(=O)O)cc1 (stereo not drawn),14%[46.1 µM],i,35*,-8%,26%,76*
Nc1nc(NC(=O)c2ccccc2)nn1-c1ccccc1,u,x,13*,x,21%,36*
COc1c(S(=O)(=O)NCCCN2CCOCC2)ccc(Cl)c1Cl,-4%[46.1 µM],-11%,-10,2%,u,-2
CS/C(N)=N/C(=S)Nc1cccc(Cl)c1,-13%[46.1 µM],-14%,36*,3%,u,94*
O=C(CCC1N=C2c3ccccc3N=C(SCc3cccc(F)c3)N2C1=O)NCc1cccs1 (stereo not drawn),x,i,x,-23%,-6%[46.1 µM],x
CCC(C)c1ccccc1NC(=O)COC(=O)c1ccc2[nH]c3c(c2c1)CCCC3 (stereo not drawn),2.2µM*,u,-2,u,u,3
Cc1ccc(NC(=S)Nc2cccc3ccccc23)cc1,-7%[46.1 µM],u,90*,-3%,2%[46.1 µM],78*
CN1CC[C@@]2(CCN3CCc4c(oc5ccccc45)[C@@H]3C2)N(C)C1=O,5%,x,x,x,x,x
